Screening data (PubChem)
HEK293 tox: kills HEK 293 cells; HEK 293 viability, ATP luminescence (CellTiter-Glo), 48-72 h; Potency, µM (doses to about 115 µM), without a hit: at the top dose activity change, negative = cytotoxicity, most hits filed as inhibitors; hit rate 6.6% among 94,000; further: nearly all actives have a fitted effect of over 60% in size
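Cells seeded first (HEK 293, 250 cells/well), then compound added by pintool. Incubation ran 48 or 72 hr at 37 degree Celsius. CellTiter-Glo was added and luminescence imaged after 10 min at room temperature.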
NPR1 antag: human Npr1 receptor antagonism | hit rate 1.6% among 76,000 | HEK293 hNpr1 GloSensor cGMP, ANP-stimulated luminescence | Potency, µM (series often up to 46.3 µM), for inactives: at the top dose activity change, negative = inhibition, most hits filed as inhibitors; calls by dose curve; further: nearly all actives have a fitted effect of over 60% in size
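Compound pre-incubated 30 min at room temperature on GloSensor-loaded HEK293 cells stably carrying hNpr1 and the pGS-40F cGMP biosensor. Stimulation uses hNppA at 0.1 nM final; luminescence is taken at baseline and 20 min post-agonist.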
3T3 cytotox: kills NIH 3T3 cells; NIH 3T3 viability, CellTiter-Glo ATP luminescence, 48-72 h; Potency, µM (highest dose often 96.7 µM), for the others: at the highest dose activity change, negative = cytotoxicity, hits mostly inhibitors; hit rate 4.3% among 94,000; further: nearly all actives have a fitted effect of over 55% in size
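Viability of NIH 3T3 cells after 48 or 72 hr compound treatment at 37 °C was assessed by CellTiter-Glo, with luminescence imaged following a 10 min room-temperature step.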
Luciferase inh: blocks purified firefly luciferase enzyme activity; P08659; purified P. pyralis luciferase, luminescence, biochemical; Potency, µM (titrated, usually from 115 µM), actives largely listed as inhibitors; hit rate 2.5% among 76,000; further: nearly all actives have a fitted effect of over 65% in size
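Luminescence read by CCD imaging after purified firefly luciferase (10nM final) was added to substrate buffer holding 10uM D-luciferin and 10uM ATP, pH 7.5, pre-dosed with compound.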
Active calls of the source: *; i = inactive; ? = inconclusive; / = no result shown; [ ] = remark or other dose. In the library only some 11% were active in any assay of this set; here they are far more common. Unless noted, the call rests on the fitted dose curve; in most records, active means well fitted curve in the direction sought with a large enough effect; inconclusive means small, poorly fitted or top-dose-only effect, or another doubt; inactive means no such curve, though single readings can be large; an effect the other way counts as inactive or inconclusive. On the % scale 0 is the no-effect control and ±100 the full control effect; potency means the concentration at half of the fitted maximal effect.

SMILES	HEK293 tox	NPR1 antag	3T3 cytotox	Luciferase inh
CCN1CC(c2ccccc2)CC2(CCN(S(=O)(=O)N(C)C)CC2)C1 (stereo not drawn)	-5%	-2%	-15%	i
Cc1cccc(OCC(=O)c2ccc3c(c2)N(C(C)C(=O)NCC2CCCO2)C(=O)CO3)c1C (stereo not drawn)	?	-3%	-17%	i
CN(Cc1ccccc1)C(=O)c1ccc2c(c1)NC(C)(COc1ccccc1)CO2 (stereo not drawn)	71µM*	-10%[70.6 µM]	50µM*	i
O=C(NCc1ccccn1)c1nc2sccn2c1-c1cccc(C(F)(F)F)c1	?	/	32µM*	/
O=C(NCCC1CCN(C(=O)Nc2cc(F)ccc2F)CC1)c1ccccc1F	?	/	-25%	/
COCCOCC(=O)N1CC(Oc2ccc(-c3noc(-c4ccccc4)n3)cc2)C1	?	10µM*	?	?
O=C(NCCc1ccc(Cl)cc1)c1cn2cc(-c3ccccc3)sc2n1	4%	/	-3%	/
Cn1c(C(=O)NCCc2ccccn2)nc2nc(-c3ccccc3)c(Cl)cc21	?	-22%[70.6 µM]	?	45µM*
O=C(c1ccc(-c2cncnc2)cc1)N1CCC(C(=O)N2CCCCC2)CC1	-5%	/	-13%	/
CN1CC(=O)N(C2CNC2)Cc2c(NCC3CC3)ncnc21	4%[172 µM]	/	0%[138 µM]	/
c1csc(CN2CCC(Oc3ccccc3-c3nc(-c4cnccn4)no3)C2)c1 (stereo not drawn)	?	-13%	?	i
COc1ccccc1N1CCN(C(=O)c2cc3n(n2)CC(c2ccc(Cl)cc2)OC3)CC1 (stereo not drawn)	?	?	?	i
Cc1ccc([S+](=O)([O-])NC2CCN(Cc3cccc(-c4cccs4)c3)CC2)cc1	?	/	11µM*	/
Cc1cc(F)ccc1-c1[nH]nc2ncc(-c3ccsc3)nc12	?	-1%[70.6 µM]	20µM*	i
O=C(c1nnc(COc2cc(F)cc(F)c2)n1-c1ccccc1)N1CCC[C@@H]1c1cccc(F)c1	?	-2%	40µM*	i
COC(=O)[C@@H]1Cc2c([nH]c3ccccc23)[C@@H]2C[C@@H](NCCNC(C)=O)C[C@@H](c3ccc(F)c(F)c3)N12	32µM*	5%	32µM*	i
COc1cccc(C(=O)N2C[C@H](C(N)=O)[C@H]3c4ccccc4N(CC4CC4)C(=O)[C@]32C)c1	-3%[57.5 µM]	/	?	/
CN1CCC2(C1)CN(CC1CCOCC1)c1ccc(C(=O)NCCOc3ccccc3)cc12 (stereo not drawn)	?	-1%	32µM*	i
COc1ccc(CN2Cc3[nH]nc(-c4ccc(C(=O)N5CCOCC5)cc4)c3CC2=O)cc1	79µM*	-7%	-24%	i
COc1cccc(CN2Cc3nc(-c4ccccc4)ccc3OCC2=O)c1	79µM*	-15%[70.6 µM]	?	i
COc1ccc(-n2c(=O)c(C(=O)Nc3cccc(Cl)c3)nc3cccnc32)cc1	?	/	-22%	/
COc1ccc(CNC(=O)C2CCN(C(=O)c3ncn4c3COC(c3ccc(C)cc3)C4)CC2)cc1 (stereo not drawn)	-18%	-10%	-14%	40µM*
CC(=O)Nc1ccc(NC(=O)c2cc3n(n2)CC(c2ccc(Cl)cc2)OC3)cc1 (stereo not drawn)	?	-17%	-26%	i
CC(C)Cn1c(=O)c(C(=O)N2CCN(C(=O)c3ccccc3)CC2)nc2cccnc21	-16%	/	-26%	/
COc1cccc(-c2ccc3c(n2)CN(Cc2ccc(F)cc2)C(=O)CO3)c1	89µM*	?	?	i
SMILES	HEK293 tox	NPR1 antag	3T3 cytotox	Luciferase inh
CCN1C(=O)C2CC3(CCN(C(=O)Nc4ccc5c(c4)OCCO5)CC3)CN2C1=O (stereo not drawn)	-16%	0%	-2%	35µM*
CCn1nc(-c2ccc3c(c2)OCCO3)nc1N(C)C	-9%	0%	-10%	40µM*
O=C(O)c1cc2c(s1)CCN(C(=O)c1ccc(F)cc1)C2	-2%	1%	-9%	i
O=C(NC1CCN(c2ccc3nnc(C4CC4)n3n2)C1)C1CCCCC1 (stereo not drawn)	-18%	/	-28%	/
CC(=O)Nc1ccc(CNC2(Cc3cc(CN(C)C)on3)COC2)cc1	-11%[172 µM]	-2%[70.6 µM]	-9%[138 µM]	i
Cc1cccc(NC(=O)Cn2ccn3nc(-c4ccccc4)c(CO)c3c2=O)c1C	89µM*	0%	?	i
CC1(COc2cccnc2)COc2ccc(C(=O)NC3CCC(O)CC3)cc2N1 (stereo not drawn)	?	-1%[70.6 µM]	?	i
CCS(=O)(=O)Nc1ccc(C2(C(=O)NCc3cc(F)cc(F)c3)CCCCC2)cc1	?	-3%	-22%	i
CN1CCCCCC(O)c2cc(C(=O)N3CCc4ccccc43)ccc21 (stereo not drawn)	?	?	35µM*	?
CCOC(=O)c1cccc(NC(=O)c2ccc3c(c2)N(CC)C2CCCCN2C3=O)c1 (stereo not drawn)	40µM*	-28%	40µM*	i
CC(C)(C)CC(=O)N1CCCC(C(=O)Nc2cccc(-c3ccc(F)cc3)c2)C1 (stereo not drawn)	?	-11%	?	i
COc1ccc(CCNC(=O)c2ccc(-c3ccc(OC)nn3)cc2Cl)cc1	-21%	/	-32%	/
Cc1nc2cnccn2c1C(=O)NCC(C)C	-6%[172 µM]	/	-13%[138 µM]	/
CN(Cc1ccccc1)C(=O)C[C@@H]1c2nc(NC(=O)c3ccc(F)cc3)sc2C[C@@H]2[C@](C)(CO)[C@H](O)CC[C@]21C	?	-10%	25µM*	i
O=C(C1CCCN1Cc1ccc(-c2cncnc2)cc1)N1CCC(c2ccccc2)CC1 (stereo not drawn)	?	/	-22%	/
CC(=O)N1CCC(NC[C@@H]2C=C(C)[C@H](Cc3nc4ccccc4[nH]3)C[C@H]2C(C)C)CC1	89µM*	-18%[70.6 µM]	112µM*	i
O=C(c1nc2cccnc2n(C2CC2)c1=O)N1CCN([S+](=O)([O-])c2cccc(C(F)(F)F)c2)CC1	-6%	/	?	/
CC(C)(C)CN[C@H]1C[C@@H](Cc2cc(COc3ccccc3)on2)C1(C)C	22µM*	-12%[70.6 µM]	28µM*	i
COCCCNC(=O)C1CCN(C(=O)c2nnn3c2COC(c2ccc(C)cc2)C3)CC1 (stereo not drawn)	-5%	-2%	i	40µM*
COc1ccc(N2Cc3c(ncnc3N3CCC(Cc4ccccc4)CC3)N(C)CC2=O)cc1	?	-6%	?	i
CCOC(=O)[C@@H]1CN(C(=O)C(CC)CC)[C@H]2c3cccc(C)c3O[C@@H]12	-35%	/	?	/
O=C(NCc1ccccc1F)c1ccc2c(c1)CN(Cc1ccc(O)c(F)c1)CCO2	?	-27%	-23%	i
